# Laboratory results published in PubChem BioAssay AID1645838 (ICCB-Longwood Screening Facility, Harvard Medical School, 2021).
# “And” between values parts separate entries of the source, which are not always exact repeats. Equal entries are not always repeated. The campaign covered roughly 2,000 compounds. About 100 (5%) were called active. Rule as the data show it: active = z-score above about 2; inactive = the rest. The sample as a whole holds a higher share of actives than the screen did. Some compounds were tested as several samples or in several runs, with calls that do not always agree. Positions of bridges follow the written chain, without caps; N, C: chain ends. Non-standard residues stand in square brackets, D forms with d. Residues, ends and D or L forms follow the SMILES beside them. hArg = N=C(N)NCCCC[CH](N)C(=O)O; Mpa = O=C(O)CCS
# Experiment: modulators of mitochondrial supercomplex assembly, cell-based, luminescence, Hoechst nuclei count (AID 1645838);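 also: control cybrid cells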;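 as to z-score: higher means more mitochondrial supercomplex formation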
# Details: Cells, luminescence/Hoechst cell count ratio, supercomplex reporter; for z-score: stronger effect = higher value; for cell count: measured here: cell number, Hoechst nuclei count
# [1] = library stock concentration (final well concentration not given) 46 uM
# [2] = library stock concentration (final well concentration not given) 278 uM
# [3] = library stock concentration (final well concentration not given) 1.67 mM
# [4] = library stock concentration (final well concentration not given) 10 mM
# [5] = library stock concentration (final well concentration not given) 80 uM
# [6] = library stock concentration (final well concentration not given) 400 uM
# [7] = library stock concentration (final well concentration not given) 2 mM
structure (smiles),measurement,setting,value
O=c1[nH]oc2cc(Cl)ccc12,z-score,[1],-0.28 (inactive)
same,z-score,[2],0.381 (inactive)
same,z-score,[3],-0.301 (inactive)
same,z-score,[4],0.402 (inactive)
same,cell count,[1],6680
same,cell count,[2],6710
same,cell count,[3],6630
same,cell count,[4],6300
O=P(O)(O)OC1C(O)C(OP(=O)(O)O)C(O)C(OP(=O)(O)O)C1O (centres undefined),z-score,,-0.332 (inactive)
same,cell count,,5290
CC(C)CC(NC(=O)NC(CCC(=O)O)C(=O)O)C(=O)O (centres undefined),z-score,[1],-0.295 (inactive)
same,z-score,[2],0.0106 (inactive)
same,z-score,[3],0.469 (inactive)
same,z-score,[4],0.233 (inactive)
same,cell count,[1],6480
same,cell count,[2],6530
same,cell count,[3],6460
same,cell count,[4],6410
COc1cc(=C2C=c3ccccc3=N2)[nH]c1=Cc1[nH]c(C)cc1C,z-score,[5],0.065 (inactive)
same,z-score,[6],2.07 (active)
same,z-score,[7],3.14 (active)
same,z-score,[4],1.08 (inactive)
same,cell count,[5],5750
same,cell count,[6],1640
same,cell count,[7],1600
same,cell count,[4],1560
Cc1cc(C)c(/C=C2\C(=O)Nc3ccccc32)[nH]1,z-score,,-0.647 (inactive)
same,cell count,,5700
CCCC(NC(C)C(=O)N1C(C(=O)O)C[C@H]2CCCC[C@@H]21)C(=O)OCC (some centres undefined),z-score,[5],-0.394 (inactive)
same,z-score,[6],0.104 (inactive)
same,z-score,[7],-0.276 (inactive)
same,z-score,[4],-0.453 (inactive)
same,cell count,[5],5070
same,cell count,[6],4880
same,cell count,[7],5080
same,cell count,[4],5340
CCCCCCCCC#CCC#CCC#CCCCC(=O)O,z-score,,0.153 (inactive)
same,cell count,,5310
CCCCC1C(=O)CC[C@H]2[C@@H]1CC(=O)[C@@H]2CCCCCCC(=O)O (some centres undefined),z-score,,-0.162 (inactive)
same,cell count,,5440
CC/C=C\C/C=C\C/C=C\CCCCCCCC(=O)OCC,z-score,,-0.911 (inactive)
same,cell count,,5260
O=C(NC1CCN(CC(F)(F)F)CC1)c1ccc(-c2cccc(F)c2)nc1,z-score,[1],-0.25 (inactive)
same,z-score,[2],0.0438 (inactive)
same,z-score,[3],-0.291 (inactive)
same,z-score,[4],-0.236 (inactive)
same,cell count,[1],6960
same,cell count,[2],6520
same,cell count,[3],7210
same,cell count,[4],7340
NC(=O)Nc1cc(-c2cccc(F)c2)sc1C(=O)NC1CCCNC1 (centres undefined),outcome,library stock 400 µM,inactive; censored for cell count
same,outcome,library stock 2 mM,inactive; censored for cell count
same,outcome,library stock 10 mM,inactive; censored for cell count
same,z-score,[5],0.798 (inactive) and 2.01 (active)
same,z-score,[6],2.61 (active)
same,cell count,[5],3580 and 3980
same,cell count,[6],1750
NC(=O)Nc1sc(-c2ccc(F)cc2)cc1C(N)=O,outcome,library stock 10 mM,inactive; censored for cell count
same,z-score,[1],-0.164 (inactive)
same,z-score,[2],0.156 (inactive)
same,z-score,[3],1.6 (inactive)
same,cell count,[1],6530
same,cell count,[2],6190
same,cell count,[3],4790
Cc1cn(-c2cc(NC(=O)c3ccc(C)c(Nc4nccc(-c5cccnc5)n4)c3)cc(C(F)(F)F)c2)cn1,z-score,[5],-0.15 (inactive)
same,z-score,[6],-0.0425 (inactive)
same,z-score,[7],0.192 (inactive)
same,z-score,[4],1.64 (inactive)
same,cell count,[5],5660
same,cell count,[6],5720
same,cell count,[7],5660
same,cell count,[4],3260
Cc1ccc(NC(=O)c2ccc(CN3CCN(C)CC3)cc2)cc1Nc1nccc(-c2cccnc2)n1,z-score,[5],-0.201 (inactive)
same,z-score,[6],-0.672 (inactive)
same,z-score,[7],-0.269 (inactive)
same,z-score,[4],-0.486 (inactive)
same,cell count,[5],4460
same,cell count,[6],4540
same,cell count,[7],4320
same,cell count,[4],4680
Cc1ccc(NC(=O)c2ccc(CN3CCC(N(C)C)C3)c(C(F)(F)F)c2)cc1Nc1nccc(-c2cncnc2)n1 (centres undefined),z-score,[5],0.0204 (inactive)
same,z-score,[6],0.323 (inactive)
same,z-score,[7],1.69 (inactive)
same,z-score,[4],4.49 (active)
same,cell count,[5],5990
same,cell count,[6],5640
same,cell count,[7],4410
same,cell count,[4],2490
O=C(O)CCC/C=C\C[C@@H]1[C@@H](/C=C/[C@@H](O)C2CCCCC2)[C@H](O)C[C@@H]1O,z-score,,-0.293 (inactive)
same,cell count,,5180
O=C1C[C@@H]2[C@@H](/C=C/[C@@H](O)COc3cccc(C(F)(F)F)c3)[C@H](O)C[C@@H]2O1,z-score,,0.782 (inactive)
same,cell count,,5240
COc1cc(N2CCOCC2)ccc1Nc1ncc(F)c(Nc2ccccc2NS(C)(=O)=O)n1,z-score,[5],-0.351 (inactive)
same,z-score,[6],-0.312 (inactive)
same,z-score,[7],0.0927 (inactive)
same,z-score,[4],3.16 (active)
same,cell count,[5],5830
same,cell count,[6],5470
same,cell count,[7],5120
same,cell count,[4],1690
COc1cc(N2CCC(N3CCN(C)CC3)CC2)ccc1Nc1ncc(Cl)c(Nc2ccccc2S(=O)(=O)C(C)C)n1,outcome,library stock 10 mM,inactive; censored for cell count
same,z-score,[5],0.0842 (inactive)
same,z-score,[6],0.241 (inactive)
same,z-score,[7],1.15 (inactive)
same,cell count,[5],4260
same,cell count,[6],4220
same,cell count,[7],3560
CNC(=O)c1ccccc1Nc1nc(Nc2ccc(N3CCOCC3)cc2OC)ncc1Cl,outcome,library stock 2 mM,inactive; censored for cell count
same,outcome,library stock 10 mM,inactive; censored for cell count
same,z-score,[5],-0.243 (inactive)
same,z-score,[6],-0.00453 (inactive)
same,cell count,[5],6320
same,cell count,[6],5260
CCC(O)/C=C/C=O (centres undefined),z-score,,0.341 (inactive)
same,cell count,,4950
O=C1C(=Cc2cn(-c3ccccc3)nc2-c2ccc(OCc3ccc(Cl)cc3)cc2)SC(=S)N1CCS(=O)(=O)O,z-score,[5],0.0314 (inactive)
same,z-score,[6],0.372 (inactive)
same,z-score,[7],-0.323 (inactive)
same,z-score,[4],-0.219 (inactive)
same,cell count,[5],5380
same,cell count,[6],4640
same,cell count,[7],5180
same,cell count,[4],4960
c1ccc(Nc2nc3c(s2)CCCc2[nH]ncc2-3)nc1,z-score,[1],-0.0827 (inactive)
same,z-score,[2],-0.00166 (inactive)
same,z-score,[3],-0.105 (inactive)
same,z-score,[4],0.335 (inactive)
same,cell count,[1],6250
same,cell count,[2],5830
same,cell count,[3],6080
same,cell count,[4],5550
NC(=O)C1CSSCCC(=O)NC(CCCCN=C(N)N)C(=O)NCC(=O)NC(CC(=O)O)C(=O)NC(Cc2c[nH]c3ccccc23)C(=O)N2CCCC2C(=O)N1 (centres undefined) ([Mpa][hArg]GDWPC-NH2; disulfide 1-7; configuration not given here),z-score,[1],-0.201 (inactive)
same,z-score,[2],-0.18 (inactive)
same,z-score,[3],-0.38 (inactive)
same,z-score,[4],-0.0485 (inactive)
same,cell count,[1],5770
same,cell count,[2],5930
same,cell count,[3],6620
same,cell count,[4],5820
CC(C)C1C(=O)NC(CCCN=C(N)N)C(=O)NCC(=O)NC(CC(=O)O)C(=O)NC(Cc2ccccc2)C(=O)N1C (centres undefined),z-score,[5],0.68 (inactive)
same,z-score,[6],0.227 (inactive)
same,z-score,[7],0.518 (inactive)
same,z-score,[4],5.23 (active)
same,cell count,[5],5020
same,cell count,[6],5060
same,cell count,[7],4260
same,cell count,[4],1780
CCCCC[C@H](O)/C=C/[C@@H]1[C@@H](C/C=C\CCCCOC)[C@@H](O)C[C@H]1O,z-score,,-0.514 (inactive)
same,cell count,,5540
CCCCC[C@@H](O)[C@H]1C(=O)O[C@H](C)[C@@H](O)/C=C/C=C/C=C/C=C/C=C(\C)[C@@H](O)C[C@H](O)C[C@H](O)C[C@H](O)C[C@H](O)C[C@H](O)C[C@@H]1O,z-score,,0.375 (inactive)
same,cell count,,5780
Cc1cc(-c2ccccc2)nc2cc(C(=O)Nc3cccc(O)c3)nn12,z-score,[5],0.0171 (inactive)
same,z-score,[6],0.0308 (inactive)
same,z-score,[7],-0.473 (inactive)
same,z-score,[4],-0.672 (inactive)
same,cell count,[5],5500
same,cell count,[6],5070
same,cell count,[7],5150
same,cell count,[4],5110
